PubChem BioAssay AID1159580 (chemical genetic matrix, 2015)
Out of some 5,500 compounds screened, about 2,000 (36%) were called active. Another 18% or so got no clear call; they are omitted. Cut-off read from the data, not from the text of the source: active = normalized growth mostly below about 0.91 (no sharp cut-off); inconclusive = no clear call, values can overlap the other calls; inactive = mostly above about 0.92. The list shows a part of the results.

Assay: chemical genetic growth profiling, strain panel (AID 1159580);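 note: tested at 20 µM; growth read once vehicle control cultures reached saturation at 30 °C; 1 = growth at the plate median or of vehicle wells; lower values mean less growth of the strain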
Conditions: S. cerevisiae deletion strains, growth OD

Measured: normalized growth

CCNC(=S)N/N=C\c1cc(Cl)cc(Cl)c1O
active: locus YER123W, strain YCK3, stronger effect = lower value 0.577 | locus YGR092W, strain DBF2, stronger effect = lower value 0.313 | locus YHR030C, strain SLT2, stronger effect = lower value 0.446 | locus YHR079C, strain IRE1, stronger effect = lower value 0.341 | locus YKL203C, strain TOR2, stronger effect = lower value 0.686 | locus YLR113W, strain HOG1, stronger effect = lower value 0.706 | locus YOR231W, strain MKK1, stronger effect = lower value 0.471 | locus YPL031C, strain PHO85, stronger effect = lower value 0.635 | locus YPL153C, strain RAD53, stronger effect = lower value 0.621 | locus YPL204W, strain HRR25, stronger effect = lower value 0.642 | locus YPL256C, strain CLN2, stronger effect = lower value 0.495
inactive: locus YAR019C, strain CDC15, stronger effect = lower value 0.926 | locus YBL105C, strain PKC1, stronger effect = lower value 0.938 | locus YBR135W, strain CKS1, stronger effect = lower value 0.92 | locus YBR136W, strain MEC1, stronger effect = lower value 0.931 | locus YBR160W, strain CDC28, stronger effect = lower value 0.922 | locus YDL017W, strain CDC7, stronger effect = lower value 0.925 | locus YDL028C, strain MPS1, stronger effect = lower value 0.927 | locus YDL101C, strain DUN1, stronger effect = lower value 0.923 | locus YDL108W, strain KIN28, stronger effect = lower value 0.928 | locus YDL132W, strain cdc53, stronger effect = lower value 0.948 | locus YDL214C, strain PRR2, stronger effect = lower value 0.83 | locus YDR052C, strain DBF4, stronger effect = lower value 0.929 | locus YDR054C, strain cdc34, stronger effect = lower value 0.938 | locus YDR226W, strain ADK1, stronger effect = lower value 0.941 | locus YDR477W, strain SNF1, stronger effect = lower value 0.733 | locus YER133W, strain GLC7, stronger effect = lower value 0.752 | locus YFL009W, strain cdc4, stronger effect = lower value 0.911 | locus YFL029C, strain CAK1, stronger effect = lower value 0.919 | locus YFR003C, strain YPI1, stronger effect = lower value 0.937 | locus YFR019W, strain FAB1, stronger effect = lower value 0.873 | locus YFR028C, strain CDC14, stronger effect = lower value 0.947 | locus YGR040W, strain KSS1, stronger effect = lower value 0.775 | locus YGR052W, strain FMP48, stronger effect = lower value 0.709 | locus YHR082C, strain KSP1, stronger effect = lower value 0.699 | locus YHR205W, strain SCH9, stronger effect = lower value 0.778 | locus YIL147C, strain SLN1, stronger effect = lower value 0.923 | locus YJL095W, strain BCK1, stronger effect = lower value 0.568 | locus YJL128C, strain PBS2, stronger effect = lower value 0.925 | locus YJL157C, strain FAR1, stronger effect = lower value 0.774 | locus YJR016C, strain ILV3, stronger effect = lower value 0.93 | locus YJR066W, strain TOR1 (second series), stronger effect = lower value 0.654 | locus YJR066W, strain TOR1, stronger effect = lower value 0.509 | locus YKL048C, strain ELM1, stronger effect = lower value 0.825 | locus YKL067W, strain YNK1, stronger effect = lower value 0.875 | locus YKL101W, strain HSL1, stronger effect = lower value 0.76 | locus YKL193C, strain SDS22, stronger effect = lower value 0.908 | locus YLR133W, strain CKI1, stronger effect = lower value 0.804 | locus YLR403W, strain SFP1, stronger effect = lower value 0.746 | locus YML070W, strain DAK1, stronger effect = lower value 0.809 | locus YMR001C, strain CDC5, stronger effect = lower value 0.923 | locus YMR205C, strain PFK2 (second series), stronger effect = lower value 0.805 | locus YMR277W, strain FCP1, stronger effect = lower value 0.916 | locus YNL006W, strain LST8, stronger effect = lower value 0.919 | locus YNL020C, strain ARK1, stronger effect = lower value 0.749 | locus YNL161W, strain CBK1, stronger effect = lower value 0.926 | locus YNL183C, strain NPR1, stronger effect = lower value 0.589 | locus YNL207W, strain RIO2, stronger effect = lower value 0.91 | locus YNL222W, strain SSU72, stronger effect = lower value 0.93 | locus YNL307C, strain MCK1 (second series), stronger effect = lower value 0.647 | locus YOL078W, strain AVO1, stronger effect = lower value 0.916 | locus YOL136C, strain PFK27, stronger effect = lower value 0.778 | locus YOR061W, strain CKA2, stronger effect = lower value 0.801 | locus YOR119C, strain RIO1, stronger effect = lower value 0.78 | locus YOR329C, strain SCD5, stronger effect = lower value 0.926 | locus YPL209C, strain IPL1, stronger effect = lower value 0.919 | locus YPR025C, strain CCL1, stronger effect = lower value 0.923 | locus YPR106W, strain ISR1, stronger effect = lower value 0.947 | locus YPR111W, strain DBF20, stronger effect = lower value 0.938 | strain NNK1, stronger effect = lower value 0.94 | strain TSCII, stronger effect = lower value 0.912
